# IDE exosite inh = displaces the probe from the exo-site of human IDE; P14735; AID 1259349; actives 6.3% (n = 17,000); z-score at 20 µM; purified IDE, FL-6b probe fluorescence polarization; active compounds read low;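 active means z-score of -3 or lower, meaning strong loss of probe binding signal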;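 further: His-tagged human IDE residues 42-1019 made in E. coli with 30 nM FL-6b probe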
# Numbers stand for hits; i = inactive. The sample as a whole holds a higher share of hits than the screen did.
SMILES,IDE exosite inh
CCCNC(=O)N1CC(=O)N2[C@H](CO)[C@H](c3ccc(C#Cc4ccccc4)cc3)[C@H]2C1,i
OC[C@H]1[C@@H](c2ccc(/C=C/c3ccccc3)cc2)[C@@H]2CN(Cc3ccncc3)CCCCN12,-7.94
O=C(c1ccc2c(c1)OCO2)N1CC(=O)N2[C@H](CO)[C@@H](c3ccc(C#Cc4ccccc4)cc3)[C@H]2C1,i
O=C(CC1CC1)N1CC(=O)N2[C@@H](CO)[C@@H](c3ccc(-c4ccccc4)cc3)[C@@H]2C1,-4.8
Cc1noc(C)c1NC(=O)N(C)C[C@@H]1OCc2cnnn2CCCC(=O)N([C@H](C)CO)C[C@H]1C,i
O=C1N[C@H](c2ccccc2)COCc2cn(nn2)CC[C@H]1Cc1ccc(C(F)(F)F)cc1,i
Cn1cnc(S(=O)(=O)N2CCCCN3[C@H](CO)[C@H](c4ccc(-c5ccc(F)cc5)cc4)[C@H]3C2)c1,i
COc1ccc(-c2ccccc2[C@H]2[C@@H](C#N)N(C(=O)NC3CCCCC3)[C@H]2CO)cc1,i
CS(=O)(=O)N1CC(=O)N2[C@H](C1)[C@H](c1ccc(C#Cc3ccccc3)cc1)[C@@H]2CO,-5.3
O=C(c1cccnc1)N1CC(=O)N2[C@@H](CO)[C@H](c3ccc(-c4ccccc4F)cc3)[C@@H]2C1,i
CCC(=O)N1CC(=O)N2[C@@H](CO)[C@@H](c3ccc(C#Cc4cccc(F)c4)cc3)[C@@H]2C1,-4.1
C[C@@H](O)C#Cc1ccc([C@H]2[C@H](CO)N3CCCCN(C(=O)c4cccc(F)c4)C[C@@H]23)cc1,i
CCC(=O)N1[C@H](CO)[C@H](c2ccccc2)[C@H]1CNC(=O)CN1CCOCC1,i
CCCNC(=O)N1[C@H](C#N)[C@H](c2ccccc2-c2ccc(OC)cc2)[C@@H]1CO,i
Cc1noc(C)c1NC(=O)N[C@@H]1C=C[C@@H](CC(=O)Nc2ccc(-c3ccccc3)cc2)O[C@H]1CO,i
COc1cccc(-c2ccc([C@H]3[C@@H](CO)N4CCCCN(C(=O)c5ccc(F)cc5)C[C@@H]34)cc2)c1,i
COc1cccc(-c2ccc([C@H]3[C@H](CO)N4CCCCN(C(=O)NC(C)C)C[C@@H]34)cc2)c1,-12.4
COCC(=O)NC[C@H]1N[C@H](CO)[C@@H]1c1ccc(C#CC2CCCCC2)cc1,i
OC[C@@H]1[C@H](c2ccc(C#Cc3ccccc3F)cc2)[C@H]2CN(Cc3cncnc3)CCCCN12,-9.7
C[C@@H](NC(=O)C[C@@H]1CC[C@H]2[C@H](COc3ccc(NS(=O)(=O)c4ccc(Cl)cc4)cc3C(=O)N2C)O1)c1ccccc1,i
CN(C)C(=O)c1ccc(-c2ccc([C@@H]3[C@@H](CO)N4CCCCN(Cc5ccncc5)C[C@H]34)cc2)cc1,i
CN1C(=O)c2cc(NS(C)(=O)=O)ccc2OC[C@@H]2O[C@H](CC(=O)NCc3ccccc3)CC[C@@H]21,i
COc1ccc(S(=O)(=O)N(C)C[C@@H]2OCCCC[C@H](C)Oc3ccc(NC(=O)Cc4ccccc4)cc3C(=O)N([C@H](C)CO)C[C@@H]2C)cc1,i
CCCNC(=O)N1C[C@@H](C)[C@H](OC)CN(C)C(=O)c2ccc(NC(=O)CC)cc2OC[C@H]1C,i
CN(C)C(=O)c1ccc(-c2ccc([C@H]3[C@@H](CO)N4C(=O)CN(C(=O)C5CCCC5)C[C@@H]34)cc2)cc1,i
SMILES,IDE exosite inh
CS(=O)(=O)N1CC(=O)N2[C@@H](CO)[C@@H](c3ccc(Br)cc3)[C@@H]2C1,i
Fc1ccc(-c2ccc(C3[C@@H]4CN(Cc5cccc(F)c5)C[C@H]3N4)cc2)cc1 (some centres not stated),i
CC(C)C#Cc1ccc([C@H]2[C@@H](CO)N3C(=O)CN(C(=O)c4ccccn4)C[C@@H]23)cc1,i
CCCNC(=O)N1[C@H](CO)[C@H](c2ccccc2-c2ccc(OC)cc2)[C@@H]1C#N,i
OC[C@H]1[C@H](c2ccc(C#Cc3ccccc3)cc2)[C@H]2CN(CC3CCOCC3)CCCCN21,i
CC(C)NC(=O)N1CC(=O)N2[C@H](CO)[C@@H](c3ccc(/C=C/c4ccccc4)cc3)[C@H]2C1,-6.9
COc1ccc(-c2ccc([C@@H]3[C@@H](CO)N(C(=O)C4CCCCC4)[C@H]3C#N)cc2)cc1,i
COc1ccccc1NC(=O)N1CC(=O)N2[C@@H](CO)[C@H](c3ccc(C#Cc4ccccc4)cc3)[C@@H]2C1,i
O=C(NCC[C@@H]1CC[C@@H](NC(=O)c2ccncc2)[C@@H](CO)O1)Nc1ccc(Cl)cc1,i
CCC(=O)N1CCCCN2[C@H](CO)[C@@H](c3ccc(C#Cc4ccccc4)cc3)[C@H]2C1,-3.9
O=C(c1cccnc1)N1CC(=O)N2[C@@H](CO)[C@@H](c3ccc(-c4ccc(F)cc4)cc3)[C@@H]2C1,i
COc1ccc(-c2ccc([C@@H]3[C@@H](C#N)N(C(=O)NC(C)C)[C@H]3CO)cc2)cc1,i
OC[C@H]1[C@H](c2ccc(/C=C/c3ccccc3)cc2)[C@H]2CN(Cc3cccnc3)CCCCN21,i
CCS(=O)(=O)N1CC(=O)N2[C@@H](CO)[C@H](c3ccc(-c4ccccc4C)cc3)[C@@H]2C1,-5.8
COc1ccc(C#Cc2ccc([C@H]3[C@@H](CO)N4C(=O)CN(C(=O)c5cccnc5)C[C@@H]34)cc2)cc1,i
Cc1ccc(OC(=O)N(C)C[C@H]2OCc3ccccc3-c3ccccc3C(=O)N([C@@H](C)CO)C[C@H]2C)cc1,i
Cc1ccccc1-c1ccc([C@@H]2[C@H](CO)N3CCCCN(CC4CCOCC4)C[C@@H]23)cc1,-5.49
CC(=O)N1[C@H](CO)[C@H](c2ccccc2)[C@@H]1CNC(=O)CN1CCOCC1,i
CC(C)(C)[S@@](=O)N1Cc2cc(C(=O)N3CCOCC3)nc(-c3cccc(-c4ccccc4F)c3)c2[C@H]1CCO,i
CCC(=O)N1CC(=O)N2[C@H](CO)[C@@H](c3ccc(C#CC4CCCC4)cc3)[C@@H]2C1,i
OC[C@H]1[C@@H](c2ccc(C#Cc3cccnc3)cc2)[C@H]2CN(Cc3ccccc3F)CCCCN21,i
C[C@H](NC(=O)C[C@@H]1CC[C@H]2[C@@H](COC[C@H](O)CN2C(=O)Nc2cccc(Cl)c2)O1)c1ccccc1,i
CC(C)NC(=O)N1CCCCN2[C@H](C1)[C@H](c1ccc(C#C[C@H](C)O)cc1)[C@@H]2CO,i
COc1cccc(C#Cc2ccc([C@@H]3[C@H](CO)N4C(=O)CN(C(=O)c5ccncc5)C[C@@H]34)cc2)c1,-5.1
COCC#Cc1ccc([C@@H]2[C@H]3CN(C(=O)C4CC4)CC(=O)N3[C@H]2CO)cc1,i
SMILES,IDE exosite inh
COc1cccc(NC(=O)N2CC(=O)N3[C@@H](CO)[C@@H](c4ccc(Br)cc4)[C@@H]3C2)c1,i
O=C(Nc1ccc(F)cc1)N1CC(=O)N2[C@H](CO)[C@H](c3ccc(-c4ccccc4)cc3)[C@@H]2C1,i
COc1ccc(-c2ccc([C@H]3[C@@H](C#N)N(C(=O)c4cccc(F)c4)[C@H]3CO)cc2)cc1,i
CCCNC(=O)N1CC(=O)N2[C@H](CO)[C@H](c3ccc(C#Cc4cccc(F)c4)cc3)[C@H]2C1,i
CS(=O)(=O)N1CC(=O)N2[C@H](C1)[C@@H](c1ccc(C#CCc3ccccc3)cc1)[C@@H]2CO,-3.2
O=C(c1cnccn1)N1CC(=O)N2[C@@H](CO)[C@H](c3ccc(-c4ccc(F)cc4)cc3)[C@@H]2C1,i
CCC(=O)N1CCCCN2[C@H](C1)[C@@H](c1ccc(-c3cccc(C#N)c3)cc1)[C@@H]2CO,i

# Assay outcomes (PubChem)
